Compounds without any hit were thinned out: in the full panel of roughly 79,000, 15% have a hit. Values without a mark were called inactive. Calls of active or inactive are those of the source. No stated cut-off is given here; in the data, active means growth inhibition above about 70%; inactive means the rest.

The values below come from PubChem BioAssay (NCI).

Test [1] can be described thus: NCI Yeast Anticancer Drug Screen. Data for the rad50 strain (AID 155).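 Further: 0% = growth of vehicle-only cultures of the same strain.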 As to conditions: S. cerevisiae rad50 strain growth inhibition, hits give high values. Summed up: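 Cells are treated with compound, grown, and their growth is then scored against vehicle-only cultures of the same repair-deficient yeast strain.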
The nature of test [2]: NCI Yeast Anticancer Drug Screen. Data for the mec2-1 strain (AID 157). As to conditions: S. cerevisiae mec2-1 strain, hits give high values. Summed up:
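Strain: mec2-1 (DNA repair/cell cycle alteration). Compound exposure, then growth measured; inhibition expressed relative to vehicle.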

Test [3] in a line: NCI Yeast Anticancer Drug Screen. Data for the sgs1 mgt1 strain (AID 161).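 Further: 0% = growth of cultures given vehicle only.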 As to conditions: S. cerevisiae sgs1 mgt1 strain, hits give high values. Summed up: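 Test agents were incubated with a DNA-repair-mutant yeast strain. Growth was then read and compared against vehicle-treated controls.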
The nature of test [4]: NCI Yeast Anticancer Drug Screen. Data for the cln2 rad14 strain (AID 165).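 Further: 0% = growth equal to vehicle treated cultures.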 The conditions noted are these: S. cerevisiae cln2 rad14 strain, hits give high values. A digest of the protocol:
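Compounds are applied to the cln2 rad14 yeast strain, and growth is then compared with that of vehicle-treated cultures to give inhibition.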

The nature of test [5]: NCI Yeast Anticancer Drug Screen. Data for the bub3 strain (AID 167). As to conditions: S. cerevisiae bub3 mutant strain, hits give high values. A digest of the protocol:
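Part of a panel of yeast mutants defective in DNA damage repair or cell cycle regulation. Each strain is grown with compound, and inhibition is calculated relative to solvent-treated cultures.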

The nature of test [6]: NCI Yeast Anticancer Drug Screen. Data for the mlh1 rad18 strain (AID 175). The conditions noted are these: S. cerevisiae mlh1 rad18 strain growth inhibition, hits give high values. Summed up:
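Read-out is yeast growth inhibition, calculated against vehicle-only controls. The compound was applied to a strain engineered with DNA damage repair alterations.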

The mark [7] stands for this setting: at 5.0 µM (retest, dose inferred, filed as 0.5).
Where [8] appears, read: at 50.0 µM (retest, dose inferred, filed as 5.0).

For `Cc1cc2nc3[nH]c4c(Cl)cc(Cl)cc4c3nc2cc1C`, the growth inhibition in test [1] (setting [7]) is 26%; in test [1] (setting [8]), 28%; in test [1] (at 50.0 µM), -36.8%; in test [2] (setting [7]), 14%; in test [2] (setting [8]), 10%; in test [2] (at 50.0 µM), -28.6%. Moreover, the growth inhibition in test [3] (setting [7]) was 3%; in test [3] (setting [8]) it was 3%; in test [3] (at 50.0 µM), -7.3%; in test [4] (setting [7]), -10%; in test [4] (setting [8]), 5%; in test [4] (at 50.0 µM) it was 56.4%. Also, the growth inhibition was -4% in test [5] (setting [7]); 8% in test [5] (setting [8]); -70.8% in test [5] (at 50.0 µM); 4% in test [6] (setting [7]); 19% in test [6] (setting [8]); -20.6% in test [6] (at 50.0 µM).
As for `CCN(CC)C(=S)N=Nc1c(O)[nH]c2ccccc12`, the growth inhibition in test [1] (setting [7]) is 80% (active); in test [1] (setting [8]), 99% (active); in test [1] (at 50.0 µM), 82.5% (active); in test [2] (setting [7]), 76% (active); in test [2] (setting [8]), 99% (active); in test [2] (at 50.0 µM), 87.2% (active). The growth inhibition in test [3] (setting [7]) is 81% (active); in test [3] (setting [8]), 99% (active); in test [3] (at 50.0 µM), 89.3% (active); in test [4] (setting [7]) it was 85% (active); in test [4] (setting [8]), 90% (active); in test [4] (at 50.0 µM) it was 89.8% (active). The growth inhibition was 76% (active) in test [5] (setting [7]); 99% (active) in test [5] (setting [8]); 91% (active) in test [5] (at 50.0 µM); 82% (active) in test [6] (setting [7]); 99% (active) in test [6] (setting [8]); 92% (active) in test [6] (at 50.0 µM).
As for `O=[N+]([O-])C1C2C=CC(C2)[C@H]1c1ccc(Cl)cc1Cl` (stereo not given in full), the growth inhibition in test [1] (setting [7]) was 28%; in test [1] (setting [8]), 70% (active); in test [1] (at 50.0 µM) it was 89.5% (active); in test [2] (setting [7]), 29%; in test [2] (setting [8]), 85% (active); in test [2] (at 50.0 µM) it was 93.2% (active). Further, the growth inhibition in test [3] (setting [7]) was 33%; in test [3] (setting [8]) it was 96% (active); in test [3] (at 50.0 µM), 92.2% (active); in test [4] (setting [7]), 15%; in test [4] (setting [8]), 73% (active); in test [4] (at 50.0 µM), 89% (active). Besides, the growth inhibition in test [5] (setting [7]) was 52%; in test [5] (setting [8]), 93% (active); in test [5] (at 50.0 µM), 91.6% (active); in test [6] (setting [7]), 37%; in test [6] (setting [8]), 89% (active); in test [6] (at 50.0 µM), 89.2% (active).
As to `O=C(O)CN(CCN1CC(=O)OC(=O)C1)CCN1CC(=O)OC(=O)C1`, the growth inhibition in test [1] (setting [7]) is 4%; in test [1] (setting [8]), 61%; in test [1] (at 50.0 µM), 89.9% (active); in test [2] (setting [7]), -1%; in test [2] (setting [8]) it was 49%; in test [2] (at 50.0 µM), 88.5% (active). Further, the growth inhibition is 8% in test [3] (setting [7]); 29% in test [3] (setting [8]); 86.5% (active) in test [3] (at 50.0 µM); -8% in test [4] (setting [7]); 46% in test [4] (setting [8]); 70.5% (active) in test [4] (at 50.0 µM). For the same compound, the growth inhibition in test [5] (setting [7]) is 4%; in test [5] (setting [8]) it was 88% (active); in test [5] (at 50.0 µM) it was 72.5% (active); in test [6] (setting [7]), 8%; in test [6] (setting [8]), 41%; in test [6] (at 50.0 µM), 84.3% (active).
Take `O=c1cc(CSc2ccc(Cl)cc2)occ1O`: the growth inhibition in test [1] (setting [7]) is 3%; in test [1] (setting [8]), 32%; in test [1] (at 50.0 µM) it was 44.5%; in test [2] (setting [7]) it was -2%; in test [2] (setting [8]) it was 17%; in test [2] (at 50.0 µM), 13.4%. Besides, the growth inhibition in test [3] (setting [7]) was 3%; in test [3] (setting [8]), 72% (active); in test [3] (at 50.0 µM), 87.2% (active); in test [4] (setting [7]), 7%; in test [4] (setting [8]) it was 18%; in test [4] (at 50.0 µM) it was 13.2%. For the same compound, the growth inhibition was -3% in test [5] (setting [7]); 4% in test [5] (setting [8]); 11.9% in test [5] (at 50.0 µM); 2% in test [6] (setting [7]); 51% in test [6] (setting [8]); 55% in test [6] (at 50.0 µM).
In the case of `C/C(O)=C(/C=N/C(=S)Nc1ccc(S(N)(=O)=O)cc1)C(=O)Nc1ccccc1C`, the growth inhibition in test [1] (setting [7]) is 0%; in test [1] (setting [8]), 18%; in test [1] (at 50.0 µM), 79.7% (active); in test [2] (setting [7]), -10%; in test [2] (setting [8]) it was -4%; in test [2] (at 50.0 µM) it was 81.7% (active). In addition, the growth inhibition in test [3] (setting [7]) was -5%; in test [3] (setting [8]), -2%; in test [3] (at 50.0 µM), 68.8%; in test [4] (setting [7]) it was -14%; in test [4] (setting [8]), 6%; in test [4] (at 50.0 µM), 81.3% (active). For the same compound, the growth inhibition in test [5] (setting [7]) was -13%; in test [5] (setting [8]), -6%; in test [5] (at 50.0 µM) it was 67.5%; in test [6] (setting [7]) it was 3%; in test [6] (setting [8]), -15%; in test [6] (at 50.0 µM), 89.4% (active).
For the compound `O=C(O)CCCCCCCCCCOc1ccc(Cl)cc1Cl`, the growth inhibition in test [1] (setting [7]) was -3%; in test [1] (setting [8]), -8%; in test [1] (at 50.0 µM), 98% (active); in test [2] (setting [7]) it was -2%; in test [2] (setting [8]), -2%; in test [2] (at 50.0 µM), 99.1% (active). Further, the growth inhibition in test [3] (setting [7]) is 0%; in test [3] (setting [8]), -3%; in test [3] (at 50.0 µM) it was 94.3% (active); in test [4] (setting [7]) it was 1%; in test [4] (setting [8]), -8%; in test [4] (at 50.0 µM), 5.5%. Also, the growth inhibition in test [5] (setting [7]) is -1%; in test [5] (setting [8]), 2%; in test [5] (at 50.0 µM), 99.3% (active); in test [6] (setting [7]) it was 0%; in test [6] (setting [8]), -1%; in test [6] (at 50.0 µM) it was 98.2% (active).
For `Cc1ccc(S(=O)(=O)OCC(C)(C)C)cc1`, the growth inhibition was -152% in test [1] (setting [7]); -169% in test [1] (setting [8]); 8.4% in test [1] (at 50.0 µM); -48% in test [2] (setting [7]); -59% in test [2] (setting [8]); 2.05% in test [2] (at 50.0 µM). For the same compound, the growth inhibition in test [3] (setting [7]) was -63%; in test [3] (setting [8]), -69%; in test [3] (at 50.0 µM), -2.7%; in test [4] (setting [7]), -61%; in test [4] (setting [8]), -83%; in test [4] (at 50.0 µM), -29.6%. Moreover, the growth inhibition in test [5] (setting [7]) was -57%; in test [5] (setting [8]) it was 5%; in test [5] (at 50.0 µM), 86.8% (active); in test [6] (setting [7]), -125%; in test [6] (setting [8]) it was -127%; in test [6] (at 50.0 µM), 14.5%.
Regarding `Nc1ccccc1CCc1ccccc1`, the growth inhibition in test [1] (setting [7]) was 0%; in test [1] (setting [8]) it was 79% (active); in test [1] (at 50.0 µM), 96.9% (active); in test [2] (setting [7]), 0%; in test [2] (setting [8]) it was 74% (active); in test [2] (at 50.0 µM), 84.5% (active). Moreover, the growth inhibition in test [3] (setting [7]) is 2%; in test [3] (setting [8]) it was 85% (active); in test [3] (at 50.0 µM), 41.8%; in test [4] (setting [7]), -1%; in test [4] (setting [8]) it was 78% (active); in test [4] (at 50.0 µM), 67%. Besides, the growth inhibition in test [5] (setting [7]) was 0%; in test [5] (setting [8]) it was 74% (active); in test [5] (at 50.0 µM), 90.8% (active); in test [6] (setting [7]) it was 28%; in test [6] (setting [8]), 91% (active); in test [6] (at 50.0 µM) it was 85.7% (active).
As for `CCOP(=O)(CCC(=O)[C@@]1(O)CC[C@H]2[C@@H]3CCC4=CC(=O)CC[C@]4(C)[C@H]3CC[C@@]21C)OCC`, the growth inhibition was 0% in test [1] (setting [7]); 2% in test [1] (setting [8]); 33.9% in test [1] (at 50.0 µM); 1% in test [2] (setting [7]); 5% in test [2] (setting [8]); 5.55% in test [2] (at 50.0 µM). For the same compound, the growth inhibition is 3% in test [3] (setting [7]); 16% in test [3] (setting [8]); 72.8% (active) in test [3] (at 50.0 µM); -1% in test [4] (setting [7]); 2% in test [4] (setting [8]); 59.4% in test [4] (at 50.0 µM). For the same compound, the growth inhibition in test [5] (setting [7]) is -2%; in test [5] (setting [8]) it was -3%; in test [5] (at 50.0 µM) it was 29.8%; in test [6] (setting [7]) it was -4%; in test [6] (setting [8]), 7%; in test [6] (at 50.0 µM), 39.1%.
